Experimental data: PubChem BioAssay (NCATS)
Records with an inconclusive call do not appear. Entries that show only a call come without a potency. Active and inactive are the calls of the source. The call rests on the fitted dose curve; in most records, active means well fitted curve in the direction sought with a large enough effect; inconclusive means small, poorly fitted or top-dose-only effect, or another doubt; inactive means no such curve, though single readings can be large; an effect the other way counts as inactive or inconclusive.

System: not listed separately
Assay: Cell Viability - LYMP1-002 - Assay at 24 hr (AID 993); further: potency means the concentration at half of the fitted maximal effect
Conditions: LYMP1-002 lymphoblastoid cells viability; series mostly up to 92.2 µM
How it was run: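 qHTS, LYMP1-002 lymphoblastoid, 24 h cpd, 37 C, CellTiter-Glo ATP luminescence; AC50 via Hill eq.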

SMILES | Potency
Oc1ccc(Cl)cc1 | inactive
CCOC(=O)CC(SP(=S)(OC)OC)C(=O)OCC (centres undefined) | inactive
C[C@]12CCC(=O)C=C1CC[C@@H]1[C@@H]2CC[C@@]2(C)[C@H]1CC[C@]2(C)O | inactive
Clc1ccc(C(c2ccc(Cl)cc2)C(Cl)(Cl)Cl)cc1 | 50.1 µM (active)
CCC(C)(C)c1ccc(O)cc1 | inactive
Nc1ccccc1 | inactive
CN1C[C@H](C(=O)N[C@]2(C)O[C@@]3(O)[C@@H]4CCCN4C(=O)[C@H](Cc4ccccc4)N3C2=O)C=C2c3cccc4[nH]cc(c34)C[C@H]21 | inactive
Nc1ccccc1C(=O)O | inactive
CC(C)NC(C)C | inactive

System: not listed separately
Assay: Cell Viability - LYMP1-002 - Assay at 40 hr (AID 994); further: nearly all actives have a fitted effect of over 60% in size
Conditions: LYMP1-002 lymphoblastoid cell viability; series mostly up to 92.2 µM
How it was run: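 Viability in the human lymphoblastoid line was measured as intracellular ATP via CellTiter-Glo after 40 hr compound exposure. Tetraoctylammonium bromide served as positive control.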

SMILES | Potency
Oc1ccc(Cl)cc1 | inactive
CCOC(=O)CC(SP(=S)(OC)OC)C(=O)OCC (centres undefined) | inactive
C[C@]12CCC(=O)C=C1CC[C@@H]1[C@@H]2CC[C@@]2(C)[C@H]1CC[C@]2(C)O | inactive
Clc1ccc(C(c2ccc(Cl)cc2)C(Cl)(Cl)Cl)cc1 | inactive
CCC(C)(C)c1ccc(O)cc1 | inactive
Nc1ccccc1 | inactive
CN1C[C@H](C(=O)N[C@]2(C)O[C@@]3(O)[C@@H]4CCCN4C(=O)[C@H](Cc4ccccc4)N3C2=O)C=C2c3cccc4[nH]cc(c34)C[C@H]21 | inactive
Nc1ccccc1C(=O)O | inactive
CC(C)NC(C)C | inactive

Target: Alpha-galactosidase (Coffea arabica) (UniProt Q42656)
Sequence (Q42656 whole entry, looked up): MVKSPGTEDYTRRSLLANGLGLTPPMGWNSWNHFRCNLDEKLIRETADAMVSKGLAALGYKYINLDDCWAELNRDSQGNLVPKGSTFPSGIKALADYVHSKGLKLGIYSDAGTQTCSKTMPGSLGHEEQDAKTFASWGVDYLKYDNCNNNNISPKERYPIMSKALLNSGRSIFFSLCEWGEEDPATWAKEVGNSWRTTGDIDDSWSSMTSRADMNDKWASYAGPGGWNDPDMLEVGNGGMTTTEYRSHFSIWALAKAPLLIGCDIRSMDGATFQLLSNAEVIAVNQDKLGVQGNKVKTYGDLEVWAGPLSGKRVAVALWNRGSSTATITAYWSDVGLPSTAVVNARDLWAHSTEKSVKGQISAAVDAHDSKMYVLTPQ
Assay: Counterscreen for Glucocerebrosidase Inhibitors: qHTS Assay for Coffee Bean alpha-Galactosidase at pH 5.9 (AID 998)
Conditions: coffee bean alpha-galactosidase enzyme assay; series mostly up to 76.9 µM
How it was run: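 Green coffee bean enzyme (2 nM final) was incubated with compounds (0.7 nM–77 uM) and 4-methylumbelliferyl alpha-D-galactopyranoside (80 uM) in citrate buffer pH 5.9, 20 min at room temperature. High-pH stop; fluorescence 365/440 nm; AC50 from Hill fits.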

SMILES | outcome
CC(=O)O[C@H]1C(=O)[C@@]2(C)[C@H]([C@H](OC(=O)c3ccccc3)[C@]3(O)C[C@H](OC(=O)[C@H](O)[C@@H](NC(=O)c4ccccc4)c4ccccc4)C(C)=C1C3(C)C)[C@]1(OC(C)=O)CO[C@@H]1C[C@@H]2O | inactive
O=C(O)CCCCCCCC(=O)O | inactive
CNC[C@H](O)c1cccc(O)c1 | inactive
O=C1NCC2(CCN(CCc3ccccc3)CC2)O1 | inactive
Cc1scc2c1N(C(=O)CN1CCN(C)CC1)c1ccccc1NC2=O | inactive
CN(C)CCOC(=O)COc1ccc(Cl)cc1 | inactive
Clc1cccc(Cl)c1NC1=NCCN1 | inactive
O=C(O)CN(CCN(CC(=O)O)CC(=O)O)CCN(CC(=O)O)CC(=O)O | inactive
Cc1nc2c([nH]1)c(=O)n(C)c(=O)n2Cc1ccco1 | inactive
NCCCCCC(=O)O | inactive
C[N+](C)(C)CCCCCC[N+](C)(C)C | inactive
CC(C)(C)NC[C@H](O)COc1nsnc1N1CCOCC1 | inactive
COc1ccc(C2CNC(=O)C2)cc1OC1CCCC1 (centres undefined) | inactive
O=c1[nH]c(=O)n([C@H]2C[C@H](O)[C@@H](CO)O2)cc1Br | inactive
CN1CCN(CC(=O)N2c3ccccc3C(=O)Nc3cccnc32)CC1 | inactive
CN(C)C(=O)Oc1ccc[n+](C)c1 | inactive
CN1CCC[C@@H]1c1cccnc1 | inactive
CCN1CCC[C@H]1CNC(=O)c1cc(S(N)(=O)=O)ccc1OC | inactive
NC(N)=Nc1nc(CSCC/C(N)=N/S(N)(=O)=O)cs1 | inactive
FC(F)(F)c1ccccc1-n1ccnc1 | inactive
CC(=O)Oc1cc(C(C)C)c(OCCN(C)C)cc1C | inactive
CCN(CC)CCNC(=O)c1cc(S(C)(=O)=O)ccc1OC | inactive
COc1ccc2[nH]cc(CCNC(C)=O)c2c1 | inactive
CC(C)C(=O)c1c(C(C)C)nn2ccccc12 | inactive
CNCCC=C1c2ccccc2CCc2ccccc21 | inactive
CN1[C@@H]2CC[C@H]1CC(OC(c1ccccc1)c1ccccc1)C2 (some centres undefined) | inactive
